# “And” between values parts separate entries of the source, which are not always exact repeats. Equal entries are not always repeated. Inconclusive results are not listed. The source made the active and inactive calls. Unless noted, the call rests on the fitted dose curve; in most records, active means well fitted curve in the direction sought with a large enough effect; inconclusive means small, poorly fitted or top-dose-only effect, or another doubt; inactive means no such curve, though single readings can be large; an effect the other way counts as inactive or inconclusive.
# Assays:
# [1] = qHTS Assay for Lipid Storage Modulators (AID 1519; calls by dose curve); conditions: Drosophila S3 cells, BODIPY lipid droplet/cell ratio, laser cytometry, cells loaded with oleic acid
# In short: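 Cells seeded at 5,000 per well were treated with compounds over a concentration series and loaded with oleic acid (400 uM, as added). Lipid droplet fluorescence (488 nm excitation, 500-530 nm channel) was read by laser-scanning cytometry and normalized to 20 uM Triacsin C.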
# [2] = Cell Viability - LYMP2-026 (AID 989); conditions: LYMP2-026 lymphoblastoid cell viability, qHTS; series mostly up to 92.2 µM;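 further: cells exposed to compound for 24 h at 37 °C; on the % scale 0 is the no-effect control and ±100 the full control effect; nearly all actives have a fitted effect of over 50% in size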
# In short: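 Acute toxicity screen in complete culture medium, with 24 hr compound exposure at 37 C. Viability read as cellular ATP via luciferase reaction, with tetraoctylammonium bromide (6.4pM to 92 uM) as positive control.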
# [3] = Cell Viability - LYMP1-002 - Assay at 24 hr (AID 993); conditions: LYMP1-002 lymphoblastoid cells viability; series mostly up to 92.2 µM; further: on the % scale 0 is the no-effect control and ±100 the full control effect
# In short: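 Viability was judged from intracellular ATP using a luciferase read-out, following a 24-hour compound incubation at 37 C of lymphoblastoid cells seeded at 2500 per well. Concentration-response data were fitted to the Hill equation for AC50.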
# [4] = Cell Viability - LYMP1-002 - Assay at 40 hr (AID 994); conditions: LYMP1-002 lymphoblastoid cell viability; series mostly up to 92.2 µM;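 further: 0% = DMSO only and full inhibition = 92 µM tetraoctylammonium bromide; nearly all actives have a fitted effect of over 60% in size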
# In short: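 Concentration-dependent ATP loss after 40 hr treatment at 37 C defined toxicity; AC50 values were obtained by fitting the standard Hill equation.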
# [5] = qHTS Assay for Identification of Small Molecule Inducers of Hypoxia Response (AID 2120; active means well fitted curve in the direction sought with a large enough effect in the signal ratio, with a control signal flat, not every such curve was filed as active; the % refers to the signal ratio; further: 0% is about no effect); conditions: hypoxia response reporter cells, beta-lactamase ratio readout; series mostly up to 104 µM
# In short: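 HRE-bla ME-180, 2500 cells/well, 0.5% dialyzed FBS medium; cpd titration, 17 h 37 degrees C; CCF4 2.5 h RT; Ex 405, Em 460/530 ratio -> %Activity, AC50.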
# [6] = molecular target: DNA repair nuclease/redox regulator APEX1 (Homo sapiens) (UniProt P27695); experiment: qHTS Validation Assay for Inhibitors of the Human Apurinic/apyrimidinic Endonuclease 1 (APE1) (AID 1705;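 further: TAMRA fluorescence gain over two minutes as APE1 cuts a quenched THF abasic duplex; on the % scale 0 is the no-effect control and ±100 the full control effect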); conditions: purified APE1 endonuclease activity, fluorescence, titration; series mostly up to 57.1 µM
# In short: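 Human APE1 was preincubated with compound for 15 min at room temperature, then 50 nM (final) THF-abasic double-stranded DNA substrate bearing 5'-TAMRA and 3'-BHQ-2 was added. Incision-driven fluorescence rise (ex 525/em 598 nm) was read kinetically.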
# [7] = Counterscreen for APE1 Inhibitors: Fluorescent Dye Displacement Validation Assay (AID 1707); conditions: fluorescent dye displacement from DNA; series mostly up to 57.1 µM;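 further: plate controls were ThO with dsDNA and no compound for no effect and ThO without dsDNA for full effect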
# In short: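 Counterscreen flags promiscuous DNA binders: compounds displacing ThO from duplex DNA (abasic THF site, 50 nM) reduce 540 nm emission (480 nm excitation). ThO 250 nM final; Tris-HCl pH 7.5 with NaCl, MgCl2 and Tween-20.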
# [8] = molecular target: Endonuclease 4 (Escherichia coli (strain K12)) (UniProt P0A6C1); experiment: Counterscreen for APE1 Inhibitors: qHTS Validation Assay for Inhibitors of Endonuclease IV (AID 1708); further: on the % scale 0 is the no-effect control and ±100 the full control effect; conditions: E. coli endonuclease IV, DNA cleavage fluorescence; series mostly up to 57.1 µM
# In short: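 Measured as reaction progress, the fluorescence gain between first and third kinetic reads after adding 50 nM TAMRA/BHQ-2 THF duplex to 2 nM enzyme preincubated 15 min with compound; 2 mM MgCl2, pH 7.5.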
# [9] = qHTS for differential inhibitors of proliferation of Plasmodium falciparum line 7G8 (AID 1815); conditions: Plasmodium falciparum 7G8 proliferation inhibition; series mostly up to 28.7 µM;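 further: parasite growth measured after three days of incubation; plate controls were vehicle wells for no effect and reference inhibitor wells for full effect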
# [10] = qHTS for differential inhibitors of proliferation of Plasmodium falciparum line GB4 (AID 1816); conditions: series mostly up to 28.7 µM;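 further: parasite growth measured after 72 h incubation; 0% = vehicle DMSO and -100% = reference inhibitor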
# [11] = qHTS for differential inhibitors of proliferation of Plasmodium falciparum line 3D7 (AID 1876);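 further: parasite growth measured after three days of culture; 0% = vehicle wells and -100% = reference inhibitor wells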; conditions: P. falciparum 3D7 proliferation inhibition; series mostly up to 28.7 µM
# [12] = qHTS for differential inhibitors of proliferation of Plasmodium falciparum line D10 (AID 1877); conditions: series mostly up to 28.7 µM;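 further: parasites grown with compound for 72 h before DNA staining; plate controls were vehicle wells for no effect and reference inhibitor wells for full effect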
# [13] = qHTS for differential inhibitors of proliferation of Plasmodium falciparum line Dd2 (AID 1882); conditions: series mostly up to 28.7 µM;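 further: compound exposure of 72 h on infected erythrocytes; plate controls were DMSO vehicle for no effect and 0.29 µM artemisinin for full effect; nearly all actives have a fitted effect of over 65% in size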
# In short: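 RBC culture, 0.3% parasitemia / 2.5% Hct final; cpd added by pin tool in DMSO; 72 h, 37 C, 5% CO2; lysis buffer + SYBR Green I, o/n RT dark; FI 485/535; norm. to artemisinin 0.29 uM and DMSO.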
# [14] = qHTS for differential inhibitors of proliferation of Plasmodium falciparum line W2 (AID 1883); conditions: series mostly up to 28.7 µM;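 further: parasites grown with compound for 72 h before lysis and staining; 0% = vehicle wells and -100% = control inhibitor wells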
# [15] = qHTS for differential inhibitors of proliferation of Plasmodium falciparum line HB3 (AID 1886); conditions: series mostly up to 28.7 µM;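 further: parasites grown with compound for 72 h before SYBR Green readout; plate controls were vehicle for no effect and reference inhibitor for full effect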
# [16] = molecular target: Ferritin light chain (Equus caballus) (UniProt P02791); experiment: qHTS Validation Assay for Identification of Novel General Anesthetics (AID 2323); conditions: horse apoferritin, anesthetic-site fluorescent probe displacement; series mostly up to 76.9 µM; further: on the % scale 0 is the no-effect control and ±100 the full control effect
# In short: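 Competitive displacement of profluorescent 1-aminoanthracene (1-AMA, 50% saturated solution in PBS) from 10 uM horse-spleen apoferritin. Compounds incubated 10 min at room temperature; fluorescence read at 380 nm excitation/535 nm emission, normalized to free 1-AMA and complex, fitted with four-parameter Hill equation.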
# [17] = molecular target: ATP-dependent DNA helicase Q1 (Homo sapiens) (UniProt P46063); experiment: qHTS Validation Assay for Inhibitors of RecQ-Like Dna Helicase 1 (RECQ1) (AID 2353); conditions: recombinant RECQ1 helicase DNA unwinding assay; series mostly up to 25.6 µM;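 further: plate controls were DMSO vehicle for no effect and enzyme-free control for full effect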
# In short: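 RECQ1T1 50 nM; forked duplex (20 bp + 30-nt ss tails) 200 nM, ATP 2 mM final; pH 8.0, 2 mM MgCl2, 2.5 ug/ml poly(dI-dC); 15 min compound preincubation; discontinuous kinetic read over 2 h at RT.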
# [18] = molecular target: RecQ-like DNA helicase BLM (Homo sapiens) (UniProt P54132); experiment: qHTS Validation Assay for Inhibitors of Bloom's syndrome helicase (BLM) (AID 2364); conditions: BLM helicase DNA unwinding, fluorescence, in vitro; series mostly up to 57.1 µM;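 further: plate controls were DMSO vehicle for no effect and enzyme-free control for full effect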
# In short: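 BLM 50 nM in 25 mM Tris-HCl pH 8.0, 5 mM NaCl, 2 mM MgCl2, 1 mM DTT, 0.01% Tween-20, 2.5 ug/ml poly(dI-dC); 15 min cpd preinc, RT. Start: 200 nM forked DNA + 2 mM ATP (final). TAMRA read, 2 reads 2 h apart.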
# [19] = measured here: cell count channel max response
# [20] = measured here: lipid channel max response
# DNA repair nuclease/redox regulator APEX1 (Homo sapiens), sequence (P27695 whole entry, looked up): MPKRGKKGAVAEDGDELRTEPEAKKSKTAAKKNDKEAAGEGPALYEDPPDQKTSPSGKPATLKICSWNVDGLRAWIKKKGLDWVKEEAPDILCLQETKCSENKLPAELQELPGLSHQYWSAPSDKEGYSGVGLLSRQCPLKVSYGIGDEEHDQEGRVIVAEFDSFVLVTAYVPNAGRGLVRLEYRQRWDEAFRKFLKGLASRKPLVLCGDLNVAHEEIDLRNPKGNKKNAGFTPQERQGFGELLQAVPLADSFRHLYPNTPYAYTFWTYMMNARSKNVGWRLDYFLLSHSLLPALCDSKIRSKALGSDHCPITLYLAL
# ATP-dependent DNA helicase Q1 (Homo sapiens), sequence (P46063 whole entry, looked up): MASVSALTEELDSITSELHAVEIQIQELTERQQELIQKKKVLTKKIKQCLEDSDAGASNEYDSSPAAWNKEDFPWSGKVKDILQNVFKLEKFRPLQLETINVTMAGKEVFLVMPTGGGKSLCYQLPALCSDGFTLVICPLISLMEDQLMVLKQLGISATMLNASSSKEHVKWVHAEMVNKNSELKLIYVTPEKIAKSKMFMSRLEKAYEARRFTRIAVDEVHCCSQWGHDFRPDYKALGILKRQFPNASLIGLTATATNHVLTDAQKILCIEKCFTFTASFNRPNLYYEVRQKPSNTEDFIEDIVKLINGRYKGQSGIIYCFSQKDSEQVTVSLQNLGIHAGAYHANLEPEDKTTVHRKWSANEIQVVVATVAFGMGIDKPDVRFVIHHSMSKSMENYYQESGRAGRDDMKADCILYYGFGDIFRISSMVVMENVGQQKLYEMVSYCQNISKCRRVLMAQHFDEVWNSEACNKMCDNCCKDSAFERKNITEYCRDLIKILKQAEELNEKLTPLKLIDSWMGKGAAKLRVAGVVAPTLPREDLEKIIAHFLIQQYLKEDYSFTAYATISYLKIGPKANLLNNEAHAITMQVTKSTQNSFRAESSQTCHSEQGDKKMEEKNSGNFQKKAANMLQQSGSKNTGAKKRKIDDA
# RecQ-like DNA helicase BLM (Homo sapiens), sequence (P54132 whole entry, looked up): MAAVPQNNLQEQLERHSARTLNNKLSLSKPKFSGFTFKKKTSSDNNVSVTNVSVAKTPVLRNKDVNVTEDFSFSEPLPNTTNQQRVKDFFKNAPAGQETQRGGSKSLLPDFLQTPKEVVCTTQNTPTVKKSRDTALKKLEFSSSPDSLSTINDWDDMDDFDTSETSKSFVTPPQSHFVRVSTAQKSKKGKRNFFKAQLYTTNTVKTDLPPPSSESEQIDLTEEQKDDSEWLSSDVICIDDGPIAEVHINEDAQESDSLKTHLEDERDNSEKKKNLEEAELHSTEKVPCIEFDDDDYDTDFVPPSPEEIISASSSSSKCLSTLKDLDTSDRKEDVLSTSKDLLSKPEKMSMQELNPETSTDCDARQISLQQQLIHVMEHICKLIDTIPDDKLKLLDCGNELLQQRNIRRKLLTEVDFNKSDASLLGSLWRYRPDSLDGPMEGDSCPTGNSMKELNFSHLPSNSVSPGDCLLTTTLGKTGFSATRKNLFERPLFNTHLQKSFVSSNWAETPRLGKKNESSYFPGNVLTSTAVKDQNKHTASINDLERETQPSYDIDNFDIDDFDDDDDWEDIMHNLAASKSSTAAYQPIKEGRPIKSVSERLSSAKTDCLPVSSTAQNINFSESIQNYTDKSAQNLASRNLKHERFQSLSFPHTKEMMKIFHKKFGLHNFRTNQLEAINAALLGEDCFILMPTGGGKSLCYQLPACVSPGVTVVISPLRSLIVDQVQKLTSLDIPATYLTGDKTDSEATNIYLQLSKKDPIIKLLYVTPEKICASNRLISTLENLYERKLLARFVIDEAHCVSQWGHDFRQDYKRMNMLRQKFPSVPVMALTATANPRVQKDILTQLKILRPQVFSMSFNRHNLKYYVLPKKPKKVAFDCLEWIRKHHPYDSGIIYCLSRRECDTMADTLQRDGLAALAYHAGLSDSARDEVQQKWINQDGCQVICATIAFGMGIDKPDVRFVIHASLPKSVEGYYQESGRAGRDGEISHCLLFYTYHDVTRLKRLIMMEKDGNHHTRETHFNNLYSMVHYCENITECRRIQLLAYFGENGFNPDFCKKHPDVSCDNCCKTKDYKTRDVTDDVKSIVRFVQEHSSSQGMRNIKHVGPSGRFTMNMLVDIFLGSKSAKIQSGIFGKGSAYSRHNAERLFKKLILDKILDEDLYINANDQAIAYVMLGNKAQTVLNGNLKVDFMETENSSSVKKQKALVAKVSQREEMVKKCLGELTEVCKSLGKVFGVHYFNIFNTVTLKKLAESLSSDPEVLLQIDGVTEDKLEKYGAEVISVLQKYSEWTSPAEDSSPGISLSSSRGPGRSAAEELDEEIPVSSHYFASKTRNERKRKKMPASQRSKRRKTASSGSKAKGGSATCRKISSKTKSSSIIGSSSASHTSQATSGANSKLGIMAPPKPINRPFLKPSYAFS
# Ferritin light chain (Equus caballus), sequence (P02791 2-175 limits assumed): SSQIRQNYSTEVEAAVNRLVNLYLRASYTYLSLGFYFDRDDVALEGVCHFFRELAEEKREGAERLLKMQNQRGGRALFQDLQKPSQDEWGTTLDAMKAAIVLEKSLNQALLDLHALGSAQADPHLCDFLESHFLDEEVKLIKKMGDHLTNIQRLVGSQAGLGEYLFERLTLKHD
smiles,measurement,setting,value
Nc1nc2c(c(=O)[nH]1)N(C=O)[C@H](CNc1ccc(C(=O)N[C@@H](CCC(=O)O)C(=O)O)cc1)CN2,"activity change, negative = inhibition",[1]; at 25.7 µM (top of the series),-2.58% (inactive)
same,max response,[1]; [19],-9.43%
same,max response,[1]; [20],-11.6%
COc1cc2c(cc1O)CCC1C2CC[C@@]2(C)C1CC[C@@H]2O (stereo partly drawn),"activity change, negative = inhibition",[1]; at 57.5 µM (top of the series),-1.86% (inactive)
same,max response,[1]; [19],18.4%
same,max response,[1]; [20],18.6%
C[C@@]12C(=O)OC(=O)[C@@]1(C)C1CCC2O1,"activity change, negative = inhibition",[1]; at 57.5 µM (top of the series),-13.3% (inactive)
same,max response,[1]; [19],-9.65%
same,max response,[1]; [20],-21.9%
c1coc(CNc2ncnc3nc[nH]c23)c1,"activity change, negative = inhibition",[1]; at 25.7 µM (top of the series),1.26% (inactive)
same,"activity change, negative = inhibition",[1]; at 57.5 µM (top of the series),6.17% (inactive)
same,max response,[1]; [19],-19.4% and 15.6%
same,max response,[1]; [20],-19.1% and 25.8%
Cc1cc(O)c2c(c1)C(=O)c1cccc(O)c1C2=O,outcome,[2],inactive
same,outcome,[3],inactive
same,outcome,[4],inactive
same,"activity change, negative = inhibition",[1]; at 57.5 µM (top of the series),5.96% (inactive) and -4.1% (inactive)
same,max response,[1]; [19],3.86% and 2.84%
same,max response,[1]; [20],13.4% and 1.16%
same,outcome,[5],inactive
N=c1ccn2c(n1)O[C@H]1[C@@H](O)[C@@H](CO)O[C@H]12,outcome,[6],inactive
same,outcome,[7],inactive
same,outcome,[8],inactive
same,outcome,[9],inactive
same,outcome,[10],inactive
same,outcome,[11],inactive
same,outcome,[12],inactive
same,outcome,[13],inactive
same,outcome,[14],inactive
same,outcome,[15],inactive
same,outcome,[16],inactive
same,outcome,[17],inactive
same,outcome,[18],inactive
